This is a sample that favours compounds with a hit; in the whole collection about 19% have one here.
HT1080NT lethal: qHTS for induction of synthetic lethality in tumor cells producing 2HG: qHTS for the HT-1080-NT fibrosarcoma cell line; Potency, µM (highest dose often 46.1 µM), for the others: at the top dose activity, negative = less viability, actives largely listed as cytotoxic; HT-1080-NT fibrosarcoma viability, CellTiter-Glo ATP luminescence, 48 h; AID 686970, 2013; 1.6% of 360,000 active;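 note: NT is the 2HG producing partner of a matched IDH1 knockdown line; potency is the fitted concentration of half-maximal effect; 0% = DMSO-treated cells and -100% = media-only wells without cells; nearly all actives have a fitted effect of over 55% in size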
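HT-1080-NT fibrosarcoma cells (2HG-overproducing), 750 cells/well in RPMI with 5% FBS, dosed after 2 h and incubated 48 h at 37C. CellTiter-Glo luminescence normalized to DMSO and no-cell wells; concentration-response curves fitted and classed.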
IL-1B inflam inh: qHTS for Inhibitors of Inflammasome Signaling: IL-1-beta AlphaLISA Primary Screen; THP-1 LPS/ATP IL-1B secretion, AlphaLISA, 16 h; hits give low values; activity change, % at 57.5 µM; 4.7% of 360,000 active; AID 743279, 2014; in the data active = activity change below about -50%; inconclusive = mostly about -30% to -49%
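Secreted IL-1B measured by AlphaLISA bead assay after 16 h compound exposure of THP-1 cells; compounds (final up to 57.5 uM) added 1 h before LPS (250 ng/mL) and ATP (1.25 mM) stimulation; lower signal means less secretion.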
DT40 TDP1 CPT: qHTS for Inhibitors of human tyrosyl-DNA phosphodiesterase 1 (TDP1): qHTS in cells in presence of CPT | chicken DT40 Tdp1-/-;hTDP1 cells + 20 nM CPT, ATP luminescence, 48 h | AID 686979, 2013 | Potency, µM (series often up to 46.2 µM), for the others: top-dose activity change, negative = growth inhibition, hits mostly inhibitors | 12% of 420,000 active; note: potency is the fitted concentration of half-maximal effect; nearly all actives have a fitted effect of over 55% in size
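Chicken DT40 Tdp1-/- cells stably complemented with human TDP1 were seeded at 400 cells/well in medium containing 20 nM camptothecin, exposed to pin-transferred compounds, and grown at 37 °C for at least 48 hr. Viability was read as ATP luminescence.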
DT40 TDP1 no CPT: qHTS for Inhibitors of human tyrosyl-DNA phosphodiesterase 1 (TDP1): qHTS in cells in absence of CPT. DT40 Tdp1-/- hTDP1 cells, no CPT, ATP luminescence, 48 h. 15% of 420,000 active. Potency, µM (top dose mostly 46.2 µM), for the others: at the top dose activity change, negative = growth inhibition, hits mostly inhibitors. AID 686978, 2013; note: potency is the fitted concentration of half-maximal effect; nearly all actives have a fitted effect of over 55% in size
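Readout: luminescence from CellTiter-Glo after 30 min in the dark at RT. Cells: DT40 Tdp1-/- with stable hTDP1, 400/well. Exposure: compounds alone, ≥48 hr, 37 °C.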
HT1080 IDH1KD tx: qHTS for induction of synthetic lethality in tumor cells producing 2HG: qHTS for the HT-1080-IDH1KD cell line; HT-1080 IDH1 knockdown viability, ATP luminescence, 48 h; Potency, µM (highest dose often 46.1 µM), for the others: at the top dose activity, negative = toxicity, usual class: cytotoxic; 2% of 360,000 active; AID 686971, 2013;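 note: potency is the fitted concentration of half-maximal effect; 0% = DMSO wells and -100% = cell-free medium wells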
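After a 2 h attachment period, IDH1KD HT-1080 cells took pin-transferred compound for 48 h at 37 °C; ATP-based luminescence after 10 min room-temperature reagent incubation reported viability.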
* marks the source's active call; other numbers are inactive results; u = inconclusive; x = not tested or not shown. Unless noted, calls come from the whole dose curve; as a rule, active = well fitted curve in the direction sought with a large enough effect; inconclusive = small, poorly fitted or top-dose-only effect, or another doubt; inactive = no such curve, though single readings can be large; an effect the other way counts as inactive or inconclusive. Unless noted, % is set by controls: 0 for no effect and ±100 for the full control effect.

SMILES | HT1080NT lethal | IL-1B inflam inh | DT40 TDP1 CPT | DT40 TDP1 no CPT | HT1080 IDH1KD tx
COc1cc(CN2CCCC(C(=O)Nc3ccccc3Oc3cccnc3)C2)ccc1F (configuration not stated) | -22% | 7 | u | 16µM* | 7%
CCOC(=O)N1CCN(CC(O)COc2cc(C)ccc2C(C)C)CC1 (configuration not stated) | 9% | -4 | -29% | 8.2µM* | 11%
COc1cc(OC)c(OC)cc1/C=C/c1nc2cc3ccccc3cc2c(=O)n1-c1ccc(F)cc1F | x | x | 12µM* | 8.2µM* | x
CC(C)(C)OC(=O)N[C@@H](Cc1ccccc1)C(=O)N[C@@H](CO)[C@H](O)[C@@H]1C[C@@H]1C(=O)NC1CC1 | 12% | -2 | -14% | -5% | 5%
CCCCNS(=O)(=O)c1ccc(C)c(-c2nnc3c4ccccc4c(C)nn23)c1 | x | x | u | 16µM* | x
O=C(NCCCNC(=O)c1ccco1)c1ccc(F)cc1 | 11% | 17 | -2% | -6% | 11%
CCc1ccc(-n2c(SCC(=O)NC(C)CC)nc3n[nH]c(C)c3c2=N)cc1 (configuration not stated) | x | x | 5.8µM* | 5.2µM* | x
Cc1cc(N2CCN(C(=O)c3ccco3)CC2)n2ncc(-c3ccccc3)c2n1 | -25% | -10 | 23µM* | 16µM* | -29%
CCCCS(=O)(=O)c1oc(-c2cccs2)nc1S(=O)(=O)c1ccc(F)cc1 | x | x | 0.82µM* | 0.58µM* | x
CCN1CCN(C(=O)c2ccc3c(c2)N(Cc2ccc(C)cc2)CCS3)CC1 | -15% | -15 | 21µM* | 23µM* | -1%
Cc1ccc(-c2cc(C(F)F)n3ncc(C(=O)N4CCCCC4c4cccnc4)c3n2)cc1 (configuration not stated) | -14% | 0 | u | u | -13%
CN(C)S(=O)(=O)c1ccc(C(=O)NCCN2C(=O)S/C(=C\c3cccnc3)C2=O)cc1 | -10% | -10 | u | u | -1%
O=C(N/N=C/c1cccnc1)c1cccc(Br)c1 | 17% | 7 | -12% | 0% | 18%
O=C(CSc1nc2ccccc2c(=O)n1-c1ccc(F)cc1F)Nc1ccc(N2CCOCC2)cc1 | -2% | -6 | 23µM* | 21µM* | -2%
O=[N+]([O-])c1ccc(C=C2c3ccccc3-c3ccccc32)cc1 | x | x | -24% | 18µM* | x
O=C(Cc1cccs1)Nc1nc2c(s1)CCCC2 | u | -11 | u | u | 1.1µM*
CCCCC[C@H](C)N1C[C@@H](COCc2ccccc2)Oc2cc(N3CCC[C@H]3CO)ccc2S1(=O)=O | u | -23 | u | u | u
Cc1ccc(N(CC(=O)Nc2ccc(C)c(F)c2)S(=O)(=O)c2c(C)n[nH]c2C)cc1 | x | x | -26% | u | x
CN(CCc1ccccn1)C(=O)CCC1CCCN(C(=O)c2ccsc2)C1 (configuration not stated) | 11% | 1 | -4% | -9% | 7%
CCOC(=O)c1c(NC(=O)COc2ncnc3ccccc23)sc(C(C)=O)c1C | -9% | 62 | 13µM* | 13µM* | -2%
CCOC(=O)c1ccc(NC(=O)CSc2nnc(CNC(=O)c3ccc(OC)cc3)n2CC)cc1 | x | x | 2% | -26% | x
CCCCCC(O)(c1ccc(OCC)cc1)C(CN1CCOCC1)c1ccccc1 (configuration not stated) | u | -85* | u | 16µM* | 16µM*
c1ccc(-c2cc3cc4c(cc3cn2)OCO4)cc1 | -12% | 59 | u | u | -2%
COc1cc2cc(C(=O)N/N=C/c3ccc(F)cc3)[nH]c2cc1OC | 0% | -11 | -27% | -18% | 1%
Cc1c(NC(=O)c2ccco2)cccc1-c1nc2cccnc2s1 | -13% | 58 | 21µM* | u | -2%
SMILES | HT1080NT lethal | IL-1B inflam inh | DT40 TDP1 CPT | DT40 TDP1 no CPT | HT1080 IDH1KD tx
C#Cc1cccc(NC(=O)c2ccc(Cl)cc2Cl)c1 | -1% | -8 | -12% | 29µM* | -1%
CN(C)c1ccc(N=Nc2ccc(C(=O)O)cc2)cc1 | 4% | 31 | 0% | 2% | 2%
Cc1ccc(CNc2ncnc(N)c2[N+](=O)[O-])cc1 | 1% | -11 | 5% | u | 9%
CN(C)c1ccc(NC(=O)c2sc(SCC(=O)Nc3ccc(Br)cc3)nc2N)cc1 | 2% | -5 | -10% | 7% | 10%
COc1ccc(C(=O)COC(=O)c2cccc(NC(=O)c3ccc(OC)c(OC)c3)c2)cc1 | x | x | 18µM* | 10µM* | x
CCN(CC)S(=O)(=O)c1ccc(Cl)c(NC(=O)c2cc(Cl)ccc2Cl)c1 | 5% | -11 | u | u | 8%
COCCNc1c2c(nc3c(-c4ccccc4)c(C)nn13)CCCC2 | u | -24 | 16µM* | u | u
CCOC(=O)C1=CCC(c2cccc3ccccc23)N(S(=O)(=O)c2ccc(C)cc2)C1 (configuration not stated) | -16% | 0 | 15µM* | 18µM* | -28%
COc1cccc2c(=O)cc(C)n(CC(=O)Nc3ccccc3C)c12 | -10% | 4 | u | 15µM* | -17%
CCN(C(=O)c1cc(Cl)ccc1OC)C1CCCCC1 | -3% | 18 | u | 23µM* | -15%
CCOc1ccccc1NC(=O)CN1CCN(C(=O)C2CCCO2)CC1 (configuration not stated) | 8% | 0 | 5% | -11% | 3%

Screening data (PubChem)
